Only some compounds are listed: those with a hit (about 6.6% of all), similar ones and a draw of the others.
GDH-TPI counter = GDH-TPI coupling enzyme inhibitors, primary screen, artefact control for M. tuberculosis FBA inhibitor project, biochemical, absorbance, full deck; GDH-TPI coupled enzyme counterscreen, NADH absorbance; inhibition, % at 4.8 µM; hit rate 1.2% among 360,000; in the data active means inhibition above about 30%;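 further: 0% = DMSO wells and 100% = wells lacking the enzyme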
Mtb FBA inh = Mtb FBA enzyme inhibitors, primary screen, biochemical, fluorescence, strain H37Rv | Fructose-bisphosphate aldolase (Mycobacterium tuberculosis (strain ATCC 25618 / H37Rv)), … | purified M. tuberculosis FBA, fluorescence read-out | inhibition, % at 1 µM | hit rate 2.3% among 360,000 | AID 588726, 2011; in the data active means inhibition above about 27%;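 further: 0% = vehicle and 100% = reference inhibitor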
BoNT A protease = BoNT/A light chain protease inhibitors, primary screen, biochemical, flow cytometry, MLPCN library; multiplex microsphere protease substrate cleavage; inhibition, % at 10 µM; hit rate 0.17% among 360,000; AID 588499, 2011; Botulinum neurotoxin type A light chain protease (Clostridium botulinum A str. ATCC 3502); further: plate controls were buffer without enzyme for full effect and enzyme alone for no effect
Anthrax LF inh2 = Bacillus anthracis LF protease inhibitors, primary screen, biochemical, multiplex microsphere, MLPCN library. inhibition, % at 10 µM. hit rate 0.12% among 360,000. multiplex microsphere protease cleavage assay. AID 588501, 2011; further: plate controls were buffer without enzyme for full effect and enzyme alone for no effect
Target sequence (P15917 whole entry, looked up): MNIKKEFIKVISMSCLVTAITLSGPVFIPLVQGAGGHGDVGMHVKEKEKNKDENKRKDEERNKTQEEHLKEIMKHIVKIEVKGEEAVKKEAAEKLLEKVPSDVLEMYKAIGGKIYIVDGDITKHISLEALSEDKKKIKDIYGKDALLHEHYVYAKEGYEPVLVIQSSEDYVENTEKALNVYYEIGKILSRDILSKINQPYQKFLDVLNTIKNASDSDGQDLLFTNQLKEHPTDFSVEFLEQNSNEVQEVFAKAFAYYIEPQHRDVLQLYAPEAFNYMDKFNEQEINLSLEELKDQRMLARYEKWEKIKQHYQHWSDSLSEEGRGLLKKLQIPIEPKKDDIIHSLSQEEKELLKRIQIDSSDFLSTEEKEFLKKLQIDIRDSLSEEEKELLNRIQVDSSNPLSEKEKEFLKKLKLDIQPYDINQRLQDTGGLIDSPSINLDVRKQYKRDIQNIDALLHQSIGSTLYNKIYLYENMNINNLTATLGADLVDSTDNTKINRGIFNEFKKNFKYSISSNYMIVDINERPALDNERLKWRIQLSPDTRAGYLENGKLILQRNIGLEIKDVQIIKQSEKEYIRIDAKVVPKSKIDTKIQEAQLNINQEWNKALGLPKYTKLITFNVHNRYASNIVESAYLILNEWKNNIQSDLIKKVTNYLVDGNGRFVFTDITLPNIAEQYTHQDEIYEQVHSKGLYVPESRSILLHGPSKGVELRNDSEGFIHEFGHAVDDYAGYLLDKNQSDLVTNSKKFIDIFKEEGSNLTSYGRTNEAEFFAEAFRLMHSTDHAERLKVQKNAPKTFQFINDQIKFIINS
Autofluor counter = counter-screen for toxin protease inhibitors: compound fluorescence. AID 624483. hit rate 3.1% among 360,000. fluorescence intensity (concentration not given with the values). compound autofluorescence counterscreen, microsphere flow cytometry; active compounds read high; in the data active means fluorescence intensity above about 16000; inconclusive means no clear call, values can overlap the other calls
BoNT F protease = BoNT/F light chain protease inhibitors, primary screen, biochemical, flow cytometry, MLPCN library; Botulinum neurotoxin type F light chain protease (Clostridium botulinum); Multiplex microsphere protease cleavage assay; hit rate 0.22% among 360,000; AID 588497, 2011; inhibition, % at 10 µM; in the data active means inhibition above about 35%, passing the limit was not always enough; inconclusive means no clear call, values can overlap the other calls; further: plate controls were buffer without enzyme for full effect and enzyme alone for no effect
Numbers without * were called inactive; ? = inconclusive. Unless noted, no stated cut-off is given here; in the data, active means inhibition above about 30%; inconclusive means no clear call, values can overlap the other calls; inactive means below that.

SMILES	GDH-TPI counter	Mtb FBA inh	BoNT A protease	Anthrax LF inh2	Autofluor counter	BoNT F protease
COC(=O)c1ccc(NC2CC(=O)N(c3ccccc3C)C2=O)cc1 (stereo unspecified)	-3.8	0.9	-27.4	?	?	?
C=CCc1c(C)nc(C)nc1N/N=C/c1ccc(F)cc1	32.5*	-1.3	0.8	-0.1	4553	5.8
COc1cccc2cc(C(=O)NC(C)C3CCCO3)c(=O)oc12 (stereo unspecified)	24.3	0.5	-0.6	-3.9	16163*	-3.6
Cc1cccc(C(=O)OCC(=O)NN2C(=O)NC3(CCC(C)CC3)C2=O)c1O (stereo unspecified)	5.2	0.5	-0.8	-5.9	5409	-1.4
CCOC(=O)/C(=C/C=C1\Sc2cc(C)c(C)cc2N1CC)C(C)=O	-2.2	-10.6	40.4*	23.0	16482*	20.2
c1ccc(-c2nc(NCc3ccco3)c3oc4ccccc4c3n2)cc1	8.6	-0.2	?	-4.3	22249*	2.3
CSc1nc(SCc2ccccc2)[nH]c(=O)n1	8.8	3.6	0.1	-0.4	2876	-1.3
Cc1cc2oc(C(=O)N(Cc3ccccc3)C3CCS(=O)(=O)C3)cc(=O)c2cc1Cl (stereo unspecified)	11.7	3.0	6.2	4.3	19953*	8.1
CC(Sc1nc(-c2ccco2)nc2c1c(=O)n(C)c(=O)n2C)C(=O)O (stereo unspecified)	32.1*	-2.2	-0.6	-3.6	4724	-4.0
CN1CCN(c2nc(Nc3ccccc3)nc(N)c2[N+](=O)[O-])CC1	23.9	-2.0	-5.1	-5.2	4052	?
O=C(NC1CCCCC1)c1cc(N2C(=O)CCC2=O)ccc1Cl	2.3	-0.2	-1.8	-0.6	4518	-1.0
Cc1ccc(C)c(S(=O)(=O)NCc2cccnc2)c1	2.1	-0.8	-1.6	-1.6	21139*	-4.1
O=S(Cc1ccccc1)CC(O)(c1ccccc1)c1ccccc1 (stereo unspecified)	-18.4	0.3	-1.9	-1.6	21390*	-4.4
CCOC(=O)c1nc(C)n(-c2ccc(Cl)cc2)n1	2.9	0.9	-0.5	-0.4	10495	1.1
Cc1ccc(N(CC(=O)NC(C)(C)C)C(=O)CNC(=O)c2cccs2)cc1C	0.0	-1.4	0.2	-2.2	3579	0.7
CCC1=[N+](CC(=O)c2ccc(C)cc2)CCn2cccc21	35.4*	2.9	0.8	-8.2	5037	-9.5

From PubChem BioAssay
